TLR9-MyD88 block: inhibitors of TLR9-MyD88 association in cells, primary screen, cell-based, CHO, BLA complementation, fluorescence; CCF4 FRET ratio; inhibition, % at 4.98 µM; 340,000 tested, 0.21% active; AID 504734, 2011;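 active = inhibition above the mean over all tested compounds plus 3 SD, cut at about 21% in these data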;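 also: 0% = DMSO only wells and 100% = clavulanate BLA inhibitor control wells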
ABHD5-PLIN5 inh: ABHD5-PLIN5 interaction inhibitors, primary screen, cell lysate, split luciferase complementation, luminescence; AID 602281, 2012; 360,000 tested, 0.78% active; Perilipin-5 (Homo sapiens) + 1-acylglycerol-3-phosphate O-acyltransferase ABHD5 (Homo …; Split G. princeps luciferase complementation, 4 h; inhibition, % at 4 µM;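 active = inhibition above the mean inhibition across every tested compound plus 3 SD, cut at about 22% in these data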;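 also: 0% = DMSO only wells and the 100% control is not disclosed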
Target sequence (Q00G26 whole entry, looked up): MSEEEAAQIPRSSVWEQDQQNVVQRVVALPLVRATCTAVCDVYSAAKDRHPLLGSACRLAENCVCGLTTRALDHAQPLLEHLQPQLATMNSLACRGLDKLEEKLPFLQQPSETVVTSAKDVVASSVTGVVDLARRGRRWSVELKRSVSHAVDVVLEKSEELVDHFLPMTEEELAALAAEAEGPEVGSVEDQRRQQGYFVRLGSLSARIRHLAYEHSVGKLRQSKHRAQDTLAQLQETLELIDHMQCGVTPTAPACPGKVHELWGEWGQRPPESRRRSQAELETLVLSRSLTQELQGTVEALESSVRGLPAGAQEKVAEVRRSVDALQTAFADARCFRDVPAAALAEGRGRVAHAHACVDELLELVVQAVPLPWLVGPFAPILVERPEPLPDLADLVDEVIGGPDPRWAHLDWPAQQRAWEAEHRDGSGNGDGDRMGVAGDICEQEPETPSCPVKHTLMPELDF
Target sequence (Q8WTS1 whole entry, looked up): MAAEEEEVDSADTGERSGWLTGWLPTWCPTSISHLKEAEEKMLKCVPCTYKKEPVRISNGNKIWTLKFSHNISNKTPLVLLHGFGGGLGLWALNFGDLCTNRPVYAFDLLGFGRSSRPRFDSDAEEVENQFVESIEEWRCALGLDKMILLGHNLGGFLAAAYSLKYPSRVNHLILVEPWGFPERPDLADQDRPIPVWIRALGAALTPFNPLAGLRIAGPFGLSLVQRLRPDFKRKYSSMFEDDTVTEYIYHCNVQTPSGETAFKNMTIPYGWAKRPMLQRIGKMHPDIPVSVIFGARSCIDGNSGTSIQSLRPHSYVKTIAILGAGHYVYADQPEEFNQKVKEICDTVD
TLR4 MyD88 comp: inhibitors of TLR4-MyD88 association in cells, primary screen, cell-based, HeLa CL3-4, BLA complementation, FRET ratio; 200,000 tested, 0.18% active; Toll-like receptor 4 (Homo sapiens) + Myeloid differentiation primary response protein …; HeLa CL3-4 TLR4/MyD88 BLA complementation; inhibition, % at 8.4 µM; AID 861, 2007; in the data active = inhibition above about 25%;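 also: 0% = vehicle and 100% = reference inhibitor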
B2AR ag: beta2AR agonists driving receptor internalization, primary screen, cell-based, FAP fluorogen, flow cytometry; Beta-2 adrenergic receptor (Homo sapiens), P07550; response, % (concentration not given with the values); AID 504454, 2011; Am2.2-beta2AR cells; 340,000 tested, 0.43% active;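 active = response above a set limit, near 3 SD of response in nonfluorescent compounds, cut at about 42% in these data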
Exocytosis inh: LAMP-1 surface exposure blockers, TALL-104 cells – cell-based, flow cytometry, MLPCN library, primary screen; inhibition, % at 10 µM; AID 651702, 2012; TALL-104 LAMP-1 surface exposure; cells stimulated with thapsigargin and PMA; 360,000 tested, 0.66% active;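 active = inhibition above about 55%, limit read from the data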
NOD2-RIPK2 inh: NOD2-RIPK2 binding disruptors in cells, primary screen, fluorescence, CHO cells, BLA complementation | CCF4 ratio | inhibition, % at 4.98 µM | 360,000 tested, 0.38% active | AID 624267, 2012; in the data active = inhibition above about 21%;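 also: 0% = vehicle only and 100% = reference blocker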
ABHD5 PLIN5 conf: ABHD5-PLIN5 interaction inhibitors, confirmation, biochemical, luminescence | 2,200 tested, 67% active | inhibition, % at 4 µM | shares compounds with ABHD5-PLIN5 inh; in the data active = inhibition above about 23%;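 also: 0% = DMSO vehicle wells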
HNF4 counter: HNF4 dimerization inhibitors, counter-screen for ABHD5-PLIN5 interaction inhibitor project, biochemical, split-luciferase complementation, luminescence; shares compounds with ABHD5-PLIN5 inh; inhibition, % at 4 µM; 2,200 tested, 77% active; AID 651674, 2012;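 active = mean inhibition across replicate wells exceeding the computed hit threshold, cut at about 13% in these data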;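 also: light from luciferase halves that rejoin when HNF4 fusion proteins dimerize; 0% = DMSO only wells and the 100% control is not given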
* hit, by the source's call; · = no result shown. In the library only some 2% were active in any assay of this set; here they are far more common.

SMILES	TLR9-MyD88 block	ABHD5-PLIN5 inh	TLR4 MyD88 comp	B2AR ag	Exocytosis inh	NOD2-RIPK2 inh	ABHD5 PLIN5 conf	HNF4 counter
O=C1C=C(N2CCOCC2)CCC1	-2.0	26.9*	·	-1.1	-13.0	-8.5	3.6	3.5
CCOc1ccc(NC(=O)Cn2sc3nc(C)cc(C)c3c2=O)cc1	5.9	64.3*	·	31.9	33.8	26.9*	45.1*	105.3*
Nc1c(-c2ccc(Cl)cc2)nnn1-c1ccccc1	0.3	-3.3	-5.9	-1.4	-1.1	-5.5	·	·
CC1CCCC(NC(=O)c2cc(S(=O)(=O)N3CCCCC3)c[nH]2)C1C (configuration not stated)	·	-4.3	·	·	-2.2	-3.8	·	·
O=C(Nc1ccc(N2CCCC2)cc1)c1ccc(Cl)cc1Cl	5.6	-2.4	·	-0.3	2.1	-0.6	·	·
CCOc1cc(/C=C2\C(=O)N(Cc3ccco3)C(C)=C2C(=O)OC)ccc1O	2.9	51.6*	-2.6	23.7	6.5	-0.6	36.6*	62.5*
O=C(Nc1cccc(F)c1)/C(=C\c1ccco1)NC(=O)c1ccco1	0.0	27.2*	·	5.1	-0.5	-3.4	3.4	0.3
COc1cc2c(cc1OC)C(CNC(=O)C=Cc1cc(OC)c(OC)c(OC)c1)C2 (configuration not stated)	-3.9	-0.2	·	·	4.1	-2.9	·	·
COc1ccc(CNC(=O)CSCc2cccc(Cl)c2)cc1	-6.1	67.5*	-5.9	-3.0	-2.8	-6.2	-2.3	0.5
O=C1C=C(N2CCN(C3=CC(=O)CCC3)CC2)CCC1	0.1	47.7*	-4.0	-4.2	-0.2	-3.0	9.5	19.5*
O=C(Oc1ccccc1/C=C\C(=O)c1cc2ccccc2o1)c1ccccc1	-6.9	30.5*	7.0	-6.8	61.1*	-4.5	98.7*	100.8*
O=S1(=O)CC(N2CC=CC2)CN1Cc1cn(Cc2ccccc2)nn1 (configuration not stated)	·	3.4	·	·	10.0	-2.2	·	·
O=C(NCc1ccc2c(c1)OCO2)c1ccccc1Cl	-0.1	3.0	·	1.1	10.1	-4.2	·	·
COc1ccc(Br)cc1C(=O)N/N=C/c1ccc([N+](=O)[O-])cc1	-11.3	-0.8	-11.6	7.8	1.2	0.2	·	·
O=C1CC(c2ccco2)Cc2nc(N3CCc4ccccc4C3)ncc21 (configuration not stated)	5.5	27.5*	-2.4	8.3	0.6	1.4	19.7	23.2*
CN(C)/N=C/C=C1\CCC/C(=C\c2ccc(F)c(F)c2)C1=O	·	52.6*	0.4	2.9	90.2*	-0.6	70.7*	73.0*
Cc1ccc(NC(=O)c2cc(C(C)(C)C)nn2Cc2ccccc2)cc1	-3.6	-10.3	·	6.1	6.7	-2.7	·	·
C#CCOc1ccc(CNC[C@H]2O[C@@H](n3ccc(=O)[nH]c3=O)[C@H](O)[C@@H]2O)cc1	·	1.3	·	·	2.1	-3.7	·	·
CN(Cc1ccc(Cl)cc1Cl)C(=O)Cc1ccc(S(=O)(=O)N2CCOCC2)s1	-7.0	4.9	·	·	-1.0	-9.5	·	·
COc1ccc(NC(=O)/C=C/c2ccc(Br)o2)cn1	-9.2	6.3	-12.4	-2.5	1.5	-2.1	·	·
CCn1c(=S)[nH]c2c(=O)n(C)c(=O)n(C)c21	10.1	0.1	·	0.8	-1.4	-2.6	·	·
OCCCCc1nccc2c1[nH]c1ccccc12	-3.5	-0.6	·	-6.6	-6.5	-4.7	·	·
CSc1ccc(Cl)c(C(=O)OCC(=O)NCc2ccco2)c1	-2.2	34.2*	3.4	-3.3	4.4	-10.6	17.3	17.8*
COc1cccc(/C=N/NC(=S)Nc2cccnc2)c1	7.6	-1.5	2.6	-1.7	-1.9	6.9	·	·
CC(C)[Si]1(C(C)C)OCC2OC(n3cnc4c(N)ncnc43)C(N)C2O[Si](C(C)C)(C(C)C)O1 (configuration not stated)	3.0	4.5	·	-2.2	10.5	-4.0	·	·
SMILES	TLR9-MyD88 block	ABHD5-PLIN5 inh	TLR4 MyD88 comp	B2AR ag	Exocytosis inh	NOD2-RIPK2 inh	ABHD5 PLIN5 conf	HNF4 counter
Cc1cccc(/C=C/C(=O)c2ccc(NC3=NCCCS3)cc2)c1	6.0	52.3*	11.9	10.1	3.5	1.0	78.6*	60.8*
COC(=O)c1c(C)oc2ccc(N(C(C)=O)S(=O)(=O)c3ccccc3)cc12	3.7	8.9	·	1.0	7.7	2.0	·	·
COc1cccc(-c2cnc3c(NC=O)cc(-c4ccoc4)cn23)c1	·	25.7*	·	·	11.1	-0.1	30.3*	36.7*
N#C/C(=C\c1ccc(N2CCOCC2)o1)C(=O)NCCc1ccccc1	4.0	24.8*	12.8	-6.7	-0.5	-2.7	18.5	31.9*
O=C(COC(=O)c1cccc(S(=O)(=O)N2CCCC2)c1)Nc1ccc(Cl)cc1	-3.7	3.1	·	·	-1.3	9.7	·	·
Cc1ccc(S(=O)(=O)N2C[C@H]3n4c(=O)ccc(=O)n4C[C@H](OC(=O)Nc4cccs4)[C@@]3(O)C2)cc1	2.0	35.3*	·	·	6.5	-0.5	57.5*	33.8*
COc1ccc(C(=O)/C=C/c2ccccc2OC)c(OC(=O)c2ccc([N+](=O)[O-])cc2)c1	6.1	-0.6	-11.3	-0.8	-0.9	-3.6	·	·
Clc1nssc1=Nc1ccc(Br)cc1	0.9	23.6*	2.3	5.0	59.0*	-2.3	22.5*	70.6*
CC(=O)Nc1ccc(NC2=C(Cl)C(=O)c3ccccc3C2=O)cc1	·	·	-38.7	·	·	·	·	·
COc1ccc(C(=O)/C=C2/C(=O)Nc3ccccc32)cc1OC	4.9	42.9*	·	-19.6	-13.4	9.8	53.4*	85.1*
Cc1ccc(/C=C/C(=O)Nc2cccc3ncccc23)o1	2.5	42.5*	-9.4	0.3	10.2	4.8	29.5*	32.9*
Cc1ccc(Cl)cc1NS(=O)(=O)N1CCOCC1	-4.3	5.4	·	5.2	-4.0	-7.5	·	·
CC1(C(=O)NCc2cccc(Cl)c2)Cc2c(-c3cccc(C(N)=O)c3)ccnc2O1 (configuration not stated)	·	1.4	·	·	5.1	10.8	·	·
COC(=O)[C@@]12C[C@@H](CC(=O)N3CCN(C(=O)c4ccco4)CC3)C(=O)N(Cc3ccccc3)C1=CCC(C)(C)C2	·	-0.2	·	·	1.5	4.9	·	·

Assay outcomes deposited in PubChem by several laboratories.
